Hits are enriched below; roughly 2.8% of the tested compounds scored in any of these assays.
Platelet DG rel: modulates dense granule release in human platelets; inhibition, %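 (compounds screened at 7.5 µM in platelet-rich plasma)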; actives 0.22% (n = 300,000); human platelet-rich plasma, SFLLRN dense granule ATP release, luminescence; AID 1663;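 active = mean replicate score, as percent of positive control, at or above 50; inconclusive = mean below 50 but at least one replicate at or above 50; inactive = mean and every replicate below 50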
HIF act: HIF pathway transcriptional activation; AID 1910; actives 0.32% (n = 300,000); U2OS HRE-luciferase reporter, luminescence; normalized: DMSO 0%, desferrioxamine 100%; activation, % at 7.5 µM (by protocol);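 active = mean activation of at least 10% of the iron chelator positive control signal, with at least half of replicates also reaching 10%; inconclusive = mean and replicate majority disagree about reaching 10%; inactive = mean and most replicates under 10%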
pCIP destab: compounds decreasing mouse p/CIP protein stability. Q05BA5. F442A p/CIP-EGFP cells, EGFP fluorescence, 16 h. decrease of EGFP signal, % at 10 µM. actives 0.01% (n = 290,000). AID 1984;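 active = EGFP signal decrease of at least 30% at 10 µM or well 3 SD below plate mean, unless failing retest; inactive = the rest, including hits failing retest or dose response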
PolyA inhibitor: blocks polyadenylation in yeast reporter cells; S. cerevisiae SKY197-pL101 polyadenylation reporter, beta-gal luminescence; efflux-impaired pdr1/pdr3 knockout yeast; score 100 = 6 SD above DMSO; activity score, % at 12 µM; actives 0.02% (n = 300,000); AID 1875;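 active = lowest replicate activity score at least 50, where 100 means six control SD above control mean; inconclusive = lowest score under 50 but half or more replicates reach 50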;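 also: yeast exposed to compound for 9 h at 30 °C; higher score means more reporter readthrough which indicates perturbed polyadenylation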
AHR activator: human AHR activation | actives 2.5% (n = 320,000) | P35869 | AHR-responsive luciferase reporter cells, luminescence | activation, % at 5 µM | AID 2796; in the data active = activation above about 47%;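 also: 0% = vehicle wells and 100% = reference agonist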
AHR act cf: confirmation of human aryl hydrocarbon receptor activators. shares compounds with AHR activator. human cells, AHR-responsive luciferase reporter, luminescence. activation, % at 9 µM. actives 87% (n = 2,300); in the data active = activation above about 49%;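 also: HepG2 hepatoma cells carrying a DRE-driven firefly luciferase reporter; 0% = vehicle wells and 100% = reference agonist wells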
PXR counter: activates human PXR in AHR activator counter-screen. cell-based PXR reporter, luciferase luminescence. AID 434939. actives 88% (n = 2,300). shares compounds with AHR activator. activation, % at 11.6 µM; in the data active = activation above about 11%;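 also: human hepatoma DPX-2 cells expressing full-length human PXR; 0% = DMSO and 100% = reference agonist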
* hit, by the source's call; ? = inconclusive; . = no result shown.

SMILES	Platelet DG rel	HIF act	pCIP destab	PolyA inhibitor	AHR activator	AHR act cf	PXR counter
NNC(=O)c1ccc2nc(-c3ccc(Br)cc3)cn2c1	2	1	0	-19	100*	50*	21*
Cc1cc(Br)c2c(c1)/C(=C/C(=O)c1cccs1)C(=O)N2	3	0	-6	-53	21	.	.
CSC(=NC#N)N1CCN(c2cccc(Cl)c2)CC1	11	0	-4	9	115*	7	41*
COc1ccc(/C=C/C(=O)c2cc(Cl)cc(Cl)c2O)c(OC)c1	1	0	-10	-17	7	.	.
CCN1C(=O)C(=O)N(CC(=O)Nc2ccccc2OC(F)F)C1=O	.	.	.	.	5	.	.
CC(C)=CCC/C(C)=C/COc1ccc2ccc(=O)oc2c1	6	1	-17	0	-2	.	.
CSc1cccc(-n2ccc(=O)c(C)c2C)c1	5	-1	-1	9	0	.	.
CC(=O)N1c2ccc(S(=O)(=O)N3CCC(C(=O)Nc4ncccc4C)CC3)cc2CC1C (stereo unspecified)	-5	0	-7	6	1	.	.
CCOC(=O)c1cnc(SC)nc1Oc1cccc(NS(=O)(=O)c2ccc(C)cc2)c1	-5	0	-10	-3	1	.	.
CCOC(=O)c1cc(-c2ccc(OC(F)F)cc2)nc2nc(SC)[nH]c(=O)c12	8	0	-22	-6	11	.	.
FC(F)(F)c1cnc(N/N=C/c2ccncc2)c(Cl)c1	-1	0	-4	3	93*	75*	18*
CCOC(=O)c1c(C)[nH]c(C(=O)NCc2ccco2)c1C	-1	1	-7	-7	17	.	.
CN(C)/C=C(\C#N)c1nc2ccccc2[nH]1	-7	1	2	34	4	.	.
COc1ccc(N2CCN(C(CNS(C)(=O)=O)c3ccco3)CC2)cc1 (stereo unspecified)	1	0	2	-12	1	.	.
Clc1nc(-c2ccccc2)c2ccccc2n1	0	-1	-6	-2	-1	.	.
Cc1ccnc(Nc2nc(-c3ccc(F)cc3)cs2)c1	8	3	-7	-19	165*	132*	15*
C=CCNCCOCCOc1ccccc1-c1ccccc1	3	0	5	-12	5	.	.
COc1cccc(-c2nc(C(N)=O)c3[nH]c(=O)n(-c4cccc(Cl)c4)c3n2)c1OC	19	0	-16	23	89*	93*	31*
COC(=O)Cc1nnc(Nc2cccc(C)c2)c2ccccc12	20	0	-5	-7	61*	.	.
COc1ccc(C(=O)NCCNC(=O)c2ccccn2)cc1	14	-1	-5	-5	2	.	.
CNC[C@H]1Oc2ccc(NC(=O)C3CCCCC3)cc2CC(=O)N([C@H](C)CO)C[C@@H]1C	.	.	.	.	-1	.	.
N#C/C(N=Nc1ccccc1O)=N\Nc1ccccc1O	14	1	.	14	34	.	.
N/C(=N\OC(=O)c1cccc2ccccc12)c1ccc(Br)cc1	3	0	10	-37	96*	99*	15*
C=CCSc1nnc2c(n1)[nH]c1c(C)cccc12	-3	2	-7	-28	64*	.	.
CCc1nc2cc(C)nn2c2nc3ccccc3n12	0	0	6	-6	91*	99*	30*
SMILES	Platelet DG rel	HIF act	pCIP destab	PolyA inhibitor	AHR activator	AHR act cf	PXR counter
CCc1noc(C)c1C(=O)N1CCN(S(=O)(=O)c2ccccc2C(F)(F)F)CC1	.	.	.	.	-2	.	.
CC(=O)c1c(C)[nH]c(C(=O)Nc2cccc(S(=O)(=O)N3CCOCC3)c2)c1C	4	0	4	23	100*	78*	34*
Cc1cc(=O)c2c(C)nn(-c3ccccc3)c2[nH]1	0	0	-12	13	0	.	.
Cn1ccnc1SCc1nc2c(cnn2-c2ccccc2)c(=O)[nH]1	-14	0	-5	-4	82*	85*	16*
Cc1ccc2ccc(C(Nc3ccccn3)c3ccccc3)c(O)c2n1 (stereo unspecified)	-3	0	-26	19	5	.	.
C#CCOCCOCCOCCNc1nc(N2CCN(C(=O)C([C@@H](C)CC)n3cc(C(N)Cc4ccc(O)cc4)nn3)CC2)nc(N2CCN(C(=O)[C@H](CCC(=O)O)n3cc(C(N)Cc4ccc(O)cc4)nn3)CC2)n1 (stereo partly specified)	0	0	-20	-6	3	.	.
c1coc(-c2nnc3sc(-c4cccs4)nn23)c1	.	.	-10	.	55*	.	.
Cc1cc(-c2nnc(CCC(=O)N(C)Cc3cccc4ccccc34)o2)no1	-1	2	-2	1	4	.	.
O=C(CCn1c(=O)oc2ccccc21)Nc1nc2ccccc2s1	0	1	-15	-11	104*	82*	104*
O=C(CN1CCCCCC1)Nc1ccc(Br)cc1	9	0	-2	8	84*	112*	60*
CC/C(=N\NC(=S)Nc1cccc(C)c1)c1ccccc1	3	0	-6	-5	87*	55*	24*
CCOc1ccc(S(=O)(=O)N2CCN(CN3C(=O)CC4(CCCC4)C3=O)CC2)cc1	.	.	.	.	-1	.	.
Cc1ccccc1C(=O)O/N=C(\N)c1ccccc1	60*	-1	2	8	79*	95*	8
c1ccc2c(C3=NNC(=NC4CC4)SC3)c[nH]c2c1	56*	0	-34	20	97*	8	11*
Cc1nc2cncc(Br)c2n1C	4	0	2	16	81*	46	24*
COC(=O)N/N=C\c1ccc(OC/C=C/c2ccccc2)c(OC)c1	-3	1	4	-1	51*	.	.
C[C@H](CO)N1C[C@H](C)[C@@H](CN(C)S(=O)(=O)c2cccs2)Oc2c(NC(=O)C3CC3)cccc2C1=O	.	.	.	.	-1	.	.
O=C(COc1cccc2ccccc12)Nc1cc(Cl)ccc1C(=O)O	3	-1	-9	-7	19	.	.
O=C(CSCc1c(Cl)cccc1Cl)NCc1ccco1	83*	0	-3	-11	-6	.	.
COC(=O)c1ccccc1NC(=O)Cn1ccnc1	0	0	7	-3	104*	84*	.
N#C/C(=C\c1ccc(-c2ccccc2)cc1)c1nc(-c2ccco2)cs1	-6	1	7	2	42	.	.
Cc1cccc(CCNC(=O)C2CCCN(c3cnccn3)C2)c1 (stereo unspecified)	1	1	8	13	73*	.	.
Cc1cc(NC(=O)c2oc3ccccc3c2C)ccc1-n1cnnn1	-7	1	-1	-4	99*	100*	14*
C=CCCC(=O)Nc1nc(C)c(-c2csc(Nc3ccc(Cl)cc3Cl)n2)s1	2	-2	-1	6	102*	73*	25*
CN(C)NC(=S)NC1(C)CCS(=O)(=O)C1 (stereo unspecified)	5	-1	-4	-4	1	.	.
CCOc1ccc(OCCC(=O)NNC(=O)c2cc(OC)c(OC)c(OC)c2)cc1	-6	0	.	-4	5	.	.
